Data taken from the supplement of paper PMC6992640.
± gives the standard deviation of the averaged measurements.

What follows are molecules tested on WHIM2 (cells of a triple-negative basal-like breast cancer xenograft) (assay: cell viability (% of vehicle); higher = less cytotoxic). Conditions: 10 µM; 72 h.
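Also: PDX cells carrying CMV promoter-driven luciferase, viability read as total photon flux per second by IVIS imaging following D-luciferin, vehicle control 0.1% DMSO.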

First: Cc1ccc(-n2[nH]c(C)c(NN=C3C=CC=C(c4cccc(C(=O)O)c4)C3=O)c2=O)cc1C.NCCO.NCCO [Eltrombopag Olamine]
Second: CCOc1nc2cccc(C(=O)OCc3oc(=O)oc3C)c2n1Cc1ccc(-c2ccccc2-c2nc(=O)o[nH]2)cc1 [Azilsartan Medoxomil]
The cell viability of the first is lower: 36.8 ± 0.9 for the first, 106 ± 18 for the second.

`CCN1CCN(c2cc3c(cc2F)c(=O)c(C(=O)O)cn3C2CC2)CC1` [Enrofloxacin] and `NC(=O)N1CCC(CC(=O)N2CCC(C3c4ncc(Br)cc4CCc4cc(Cl)cc(Br)c43)CC2)CC1` (stereo not given) [Lonafarnib] are within error of each other in cell viability: 130 ± 18 for the first, 126 ± 12 for the second.

First: C[N+]1(C)C2CCC1CC(OC(=O)C(O)c1ccccc1)C2.[Br-] (stereo not given) [Homatropine Methylbromide]
Second: NC(=O)C1CCCc2c1[nH]c1ccc(Cl)cc21 (stereo not given)
The cell viability of the first is lower: 112 ± 8 for the first, 141 ± 7.4 for the second.

First: COc1ccc(C2CNC(=O)C2)cc1OC1CCCC1 (stereo not drawn) [S- (+)-Rolipram]
Second: Cc1cccc(C)c1NC(=O)C1CCCCN1C.Cl (stereo not given) [Mepivacaine HCl]
The cell viability of the first is higher: 117.8 ± 0.47 for the first, 89.7 ± 14 for the second.

First: CO[C@H]1/C=C/O[C@@]2(C)Oc3c(C)c(O)c4c(O)c(c5c(nc6cc(C)ccn65)c4c3C2=O)NC(=O)/C(C)=C\C=C\[C@H](C)[C@H](O)[C@@H](C)[C@H](O)[C@@H](C)[C@H](OC(C)=O)[C@@H]1C [Rifaximin (Xifaxan)]
Second: COC1C(OC(N)=O)C(O)C(Oc2ccc3c(O)c(NC(=O)c4ccc([O-])c(CC=C(C)C)c4)c(=O)oc3c2C)OC1(C)C.[Na+] (stereo not given) [Novobiocin Sodium]
The cell viability of the first is lower: 68.6 ± 13 for the first, 130 ± 5.4 for the second.

First: CS(=O)(=O)N1CCN(Cc2cc3nc(-c4cccc5[nH]ncc45)nc(N4CCOCC4)c3s2)CC1
Second: CC(=O)N1CCN(c2ccc(OCC3COC(Cn4ccnc4)(c4ccc(Cl)cc4Cl)O3)cc2)CC1 (single isomer, unassigned; (+)) [(+)-Ketoconazole]
The cell viability of the first is lower: 63.7 ± 3.2 for the first, 134 ± 9.5 for the second.

Going from `O=C(O)C1=COC(OC2OC(CO)C(O)C(O)C2O)C2C(CO)=CCC12` (stereo not given) [Geniposidic acid] to `CCC(C)C(=O)OC1CC(C)C=C2C=CC(C)C(CCC3CC(O)CC(=O)O3)C21` (stereo not given) [Lovastatin], the cell viability falls from 94.3 ± 6 to 71.5 ± 6.6.

`CCC(CC)C(NC(C)=O)C1C(N=C(N)N)CC(C(=O)O)C1O` (stereo not given) [Peramivir] and `NCCCCC(NC(CCc1ccccc1)C(=O)O)C(=O)N1CCCC1C(=O)O.O.O` (stereo not given) [Lisinopril dihydrate] are within error of each other in cell viability: 97.5 ± 6.7 for the first, 94 ± 22 for the second.

First: CC(C)NCC(O)c1ccc(NS(C)(=O)=O)cc1.Cl (stereo not given) [Sotalol hydrochloride]
Second: Cc1cc(NS(=O)(=O)c2ccc(N)cc2)no1 [Sulfamethoxazole]
The cell viability of the first is lower: 110 ± 5.1 for the first, 117.5 ± 0.64 for the second.

Going from `CC(C)(O)c1ccccc1CCC(SCC1(CC(=O)[O-])CC1)c1cccc(C=Cc2ccc3ccc(Cl)cc3n2)c1.[Na+]` (stereo not given) [Montelukast Sodium] to `COC(=O)NC(C(=O)NC(Cc1ccccc1)C(O)CN(Cc1ccc(-c2ccccn2)cc1)NC(=O)C(NC(=O)OC)C(C)(C)C)C(C)(C)C.O=S(=O)(O)O` (stereo not given), the cell viability rises from 50.8 ± 12 to 90 ± 6.2.

Going from `CC(=O)[N-]S(=O)(=O)c1ccc(N)cc1.[Na+]` [Sulfacetamide Sodium] to `NC(N)=NS(=O)(=O)c1ccc(N)cc1` [Sulfaguanidine], the cell viability rises from 85.757 ± 0.01 to 116 ± 6.5.

`Cc1onc(-c2ccccc2Cl)c1C(=O)NC1C(=O)N2C1SC(C)(C)C2C(=O)[O-].O.[Na+]` (stereo not given) [Cloxacillin Sodium] and `CC(=O)O[C@@]12CO[C@@H]1C[C@H](O)[C@@]1(C)C(=O)[C@H](O)C3=C(C)[C@@H](OC(=O)[C@H](O)[C@@H](NC(=O)OC(C)(C)C)c4ccccc4)C[C@@](O)([C@@H](OC(=O)c4ccccc4)[C@H]21)C3(C)C` [Docetaxel] are within error of each other in cell viability: 132 ± 37 for the first, 96.3 ± 7.4 for the second.

Compared with `CN1CCC(=C2c3ccccc3C=Cc3ccccc32)CC1.Cl` [Cyproheptadine hydrochloride], `O=C1NC(=O)[C@@H](c2c[nH]c3ccccc23)[C@H]1c1cn2c3c(cccc13)CCC2` [Tivantinib (ARQ 197)] is higher in cell viability: 81.1 ± 14 for the first, 107 ± 11 for the second.

`COc1c(C)c2c(c(O)c1CC=C(C)CCC(=O)O)C(=O)OC2` [Mycophenolic acid] and `CCOc1cc(N)c(Cl)cc1C(=O)NCC1CN(Cc2ccc(F)cc2)CCO1.O=C(O)CC(O)(CC(=O)O)C(=O)O` (stereo not given) [Mosapride Citrate] are within error of each other in cell viability: 65.8 ± 7.6 for the first, 82.6 ± 16 for the second.

`Cl.NC12CC3CC(CC(C3)C1)C2` [Amantadine HCl] and `C#C[C@]1(O)CC[C@H]2[C@@H]3CCC4=CCCC[C@@H]4[C@H]3C(=C)C[C@@]21CC` [Desogestrel] are within error of each other in cell viability: 107 ± 17 for the first, 64.2 ± 39 for the second.

First: NNC(=O)c1ccncc1.Nc1ccc(C(=O)O)c(O)c1 [Pasiniazid]
Second: CNCc1ccc(-c2[nH]c3cc(F)cc4c3c2CCNC4=O)cc1.O=P(O)(O)O
The cell viability of the first is lower: 80.5 ± 33 for the first, 173 ± 26 for the second.

Compared with `Nc1cccc2c1C(=O)N(C1CCC(=O)NC1=O)C2=O` (stereo not given) [Pomalidomide (CC-4047)], `COc1ccc(C=Cc2cc(OC)c(OC)c(OC)c2)cc1OP(=O)([O-])[O-].[Na+].[Na+]` [Fosbretabulin (Combretastatin A4 Phosphate (CA4P)) Disodium] is higher in cell viability: 73.9 ± 5.1 for the first, 111 ± 12 for the second.

`CC(=O)N[C@H](Cc1ccc2ccccc2c1)C(=O)N[C@H](Cc1ccc(Cl)cc1)C(=O)N[C@H](Cc1cccnc1)C(=O)N[C@@H](CO)C(=O)N[C@@H](Cc1ccc(O)cc1)C(=O)N[C@H](CCCNC(N)=O)C(=O)N[C@@H](CC(C)C)C(=O)N[C@@H](CCCNC(=N)N)C(=O)N1CCC[C@H]1C(=O)N[C@H](C)C(N)=O` [Cetrorelix] showed a cell viability of 122 ± 61.
